Experimental findings from PubChem BioAssay (NCI) are described below.

Where “and” joins values, the source holds several entries; their conditions need not be identical. Equal entries are not always repeated. About 83,000 compounds went through this panel and 20% of them were active in at least one assay; those are over-represented in the sample as a whole.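 Method: cells in 96-well plates; compound added at one concentration; 48 h incubation; percent growth measured; values under 10 scored active.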 A number with no mark means an inactive call. Calls of active or inactive are those of the source.

The test system of one assay is A549/ATCC NSCLC. Put plainly: NCI-60 one-dose screen, 48 h (100 = growth as untreated, 0 = no growth, -100 = all killed). The following applies: 1 µM. Here is the method:
Growth inhibition of the A549/ATCC human Non-Small Cell Lung tumor cell line is measured as a screen for anti-cancer activity. Cells are grown in 96 well plates and exposed to the test compound for 48 hours. Compounds are tested at a single concentration, which is 10^-5 M for most compounds. The reported endpoint is percent growth (GI% or GIPRCNT), where numbers from 0 - 100% represent growth inhibition, and numbers from -100% - 0 represent cell death. For example, a value of 40 represents 60% growth inhibition. A value of 0 means no net growth occurred over the course of the experiment. A value of -40 indicates 40% of cells at the beginning of the experiment died by the end of the experiment. A value of -100 means all cells are dead at the end of the experiment.
NCI-60 Human Tumor Cell Lines Screen was performed using the standard one-dose NCI protocol, which is described in more detail at https://dtp.cancer.gov/discovery_development/nci-60/default.htm.
Compounds with GIPRCNT values below 10 were considered active. Activity score was based on GIPRCNT using the following formula: […]
Score is 0 for GIPRCNT values of 100 or above, 50 for GIPRCNT values of 0, and 100 for GIPRCNT values of -100.
As for `CC/C(=C(/c1ccc(O)cc1)c1ccc(OCCN(C)C(=O)COCCOCCNC(=O)c2ccc3c(c2)CN([C@@H]2CCC(=O)NC2=O)C3=O)cc1)c1ccccc1`, the growth is 89.4%.

Take `CC/C(=C(/c1ccc(O)cc1)c1ccc(OCCN(C)C(=O)COCCOCCNC(=O)Cc2ccc3c(c2)CN([C@@H]2CCC(=O)NC2=O)C3=O)cc1)c1ccccc1`: the growth is 102%.

As for `CC/C(=C(\c1ccc(O)cc1)c1ccc(OCCN(C)C(=O)CCOCCNC(=O)c2ccc3c(c2)CN([C@@H]2CCC(=O)NC2=O)C3=O)cc1)c1ccccc1`, the growth is 85%.

The assay is the same for the next values; noted with them: 10 µM.
Consider `CC/C(=C(/c1ccc(O)cc1)c1ccc(OCCN(C)C(=O)COCCOCCNC(=O)c2ccc3c(c2)CN([C@@H]2CCC(=O)NC2=O)C3=O)cc1)c1ccccc1`, for which the growth is 85.3%.

Consider `CC/C(=C(/c1ccc(O)cc1)c1ccc(OCCN(C)C(=O)COCCOCCNC(=O)Cc2ccc3c(c2)CN([C@@H]2CCC(=O)NC2=O)C3=O)cc1)c1ccccc1`, for which the growth was 88.1%.

Turning to `CC/C(=C(\c1ccc(O)cc1)c1ccc(OCCN(C)C(=O)CCOCCNC(=O)c2ccc3c(c2)CN([C@@H]2CCC(=O)NC2=O)C3=O)cc1)c1ccccc1`, the growth was 82.2%.

The assay is the same for the next values; noted with them: 10 µM unless noted.
`CCOC(=O)/C(F)=C/C1CC1CCc1ccc(OCC)cc1` (stereo not given): the growth was 50.5%.

Take `N#CC1=C(c2ccco2)Nc2c(c(-c3ccccc3)nn2-c2ccccc2)C12C(=O)Nc1ccc(Br)cc12` (stereo not given): the growth is 1.5% (active).

With `Cc1ccc(Nc2nnc(-c3c[nH]c4ccccc34)o2)c(C)c1`, the growth is 12.6%.

Consider `O=C(CSc1nnc(-c2ccc(-c3nc4ccc(Cl)cc4[nH]3)cc2)o1)Nc1ccccc1`, for which the growth was -31.9% (active).

In the case of `COc1ccc(C(=O)/C=C/c2ccc3c(c2)OCCO3)cc1S(N)(=O)=O`, the growth was 47.6%.

Consider `CS(=O)(=O)Nc1cc(-c2ccc3ncnc(Nc4ccc(OCc5cccnc5)c(Cl)c4)c3c2)cnc1Cl`, for which the growth was 45.6%.

For `O=C(NC(=S)N1CCN(c2ncnc3c2cnn3-c2ccccc2)CC1)c1ccc(Br)cc1`, the growth is 80.6%.

In the case of `COc1ccc(C(=O)NNC(=O)CSc2nc3sc4c(c3c(=O)n2-c2ccc(Cl)cc2)CCCC4)cc1`, the growth is 86.7%.

Take `O=C1CCC(N2C(=O)c3cccc(NCCOCCOCCOCCC(=O)NCCCC(=O)NC(c4ccc5c(c4)OCO5)c4cc(Cl)c5cccnc5c4O)c3C2=O)C(=O)C1` (stereo not given): the growth was 88.3%.

On to `Cc1ccccc1Nc1nnc(-c2c[nH]c3ccccc23)o1`, for which the growth was 40.3%.

On to `CC1CCc2c(sc3nc(SCC(=O)c4cccc(Br)c4)n(-c4ccccc4)c(=O)c23)C1` (stereo not given), for which the growth was 92.3%.

`Cn1cc(Nc2ncnc(-c3ccc(N4CCCC4)c(C#N)c3)n2)cn1`: the growth is 83.7%.

Consider `N#C/C(=C/c1ccc(Cl)cc1)c1nnc(NC(=O)c2ccc(-n3c(=O)[nH]c4ccccc4c3=O)cc2)s1`, for which the growth is 69.8%.

For the compound `O=C(NNC(=O)c1ccc(OCc2nc3ccc(Cl)cc3[nH]2)cc1)Nc1ccc(Cl)c(Cl)c1`, the growth is 60.2%.

As for `N#CCc1nnc(NC(=O)c2ccc(-n3c(=O)[nH]c4ccccc4c3=O)cc2)s1`, the growth was 105%.

On to `O=C(N/N=C/c1ccoc1)c1[nH]c2ccc(Br)cc2c1-c1ccccc1`, for which the growth is -60.4% (active).

For the compound `O=C(COc1ccc(/C=C2/C(=O)Nc3ccc(Cl)cc32)cc1)Nc1ccc(Br)cc1`, the growth is -66.2% (active).

`N#Cc1c(-c2ccc(F)cc2)nc(SCc2ccc(F)cc2)nc1N1CCNCC1`: the growth was -74.8% (active).

Turning to `CC(C)C[C@H](NC(=O)CNC(=O)C[C@H]1O[C@@H]2OC3(C)CC[C@H]4[C@H](C)CC[C@@H]([C@H]1C)[C@@]24O3)B(O)O`, the growth is 27.9%.

For `CC(C)C[C@H](NC(=O)[C@@H]1CCCCCCCCCCC(=O)N[C@@H](CC(=O)N2CCC[C@@H]2C2CCCC2)C(=O)N1)B(O)O`, the growth is 1.48% (active).

Take `N#CC1=C(c2cccs2)Nc2c(c(-c3ccccc3)nn2-c2ccccc2)C12C(=O)Nc1ccccc12` (stereo not given): the growth was 5.42% (active).

Turning to `O=C(CSc1nnc(-c2ccc(-c3nc4ccc(Cl)cc4[nH]3)cc2)o1)Nc1ccc(Cl)cc1`, the growth was -36.2% (active).

Take `Nc1nn2c(-c3cc4cc(Br)ccc4oc3=O)ccnc2c1N=Nc1ccccc1`: the growth is 53.4%.

Turning to `Oc1ccc(Cl)c(Nc2nc(SCCN3CCOCC3)nc3c2cnn3CC(Cl)c2ccc(Br)cc2)c1` (stereo not given), the growth is 12%.

As to `COc1cc(C=O)ccc1Oc1nc(Nc2ccc(F)cc2)nc(N(C)C)n1`, the growth is 95.1% and 91%.

`C=CCSc1nnc(-c2c(C)nc3sccn23)o1`: the growth is 92.7%.

`O=[N+]([O-])c1cccc(-c2nnc3c(/C=C/c4ccc(F)cc4)nc4ccccc4n23)c1`: the growth was 95%.

Turning to `COC(=O)c1c(C(=O)OC)c2c3ccccc3c3ccccc3n2c1C(=O)C(F)(F)F`, the growth was 111%.

Consider `C[C@@H]1[C@H]2C[C@@H](C[C@H]1NCc1nc3ccccc3n1C1CCCCCC1)C2(C)C`, for which the growth is 71.8%.

On to `O=Cc1cncc(-c2ccc3ncnc(N4CCc5cc(F)c(Cl)cc54)c3c2)c1`, for which the growth was 21.6%.

Regarding `COc1ccc(-c2cc(C)nc3[nH]c(=O)sc23)cc1`, the growth was 52.8%.

On to `COc1ccc2c(c1)N=c1c-2cc2c(O)[nH]c(=S)n2c1=O`, for which the growth is 65.8%.

Turning to `COc1ccc(N=Nc2c(N)nn3c(N)c(C#N)c(-c4ccc(C)cc4)nc23)cc1`, the growth was 43.3%.

On to `CS(=O)(=O)Nc1cc(-c2ccc3ncnc(N4CCc5cc(F)c(Cl)cc54)c3c2)cnc1Cl`, for which the growth is -3.2% (active).
